# Measured values published in PubChem BioAssay (NCATS).
# Records with an inconclusive call do not appear. A call without a number means that no potency is given here. Values without a mark were called inactive. Activity calls are given as the source filed them. Calls come from the whole dose curve; as a rule, active = well fitted inhibition curve with a large enough effect; inconclusive = small, poorly fitted or top-dose-only effect; inactive = flat fitted curve, though single readings scatter.
# Target: Glutathione peroxidase 1 (Homo sapiens) (UniProt P07203)
# Sequence (P07203 whole entry, looked up): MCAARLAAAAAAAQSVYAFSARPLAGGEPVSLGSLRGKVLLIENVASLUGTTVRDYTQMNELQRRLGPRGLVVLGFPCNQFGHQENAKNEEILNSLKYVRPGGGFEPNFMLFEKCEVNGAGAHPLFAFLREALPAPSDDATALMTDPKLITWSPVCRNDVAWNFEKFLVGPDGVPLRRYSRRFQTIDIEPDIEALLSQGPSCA
# Assay: Primary qHTS Assay for Inhibitors of Recombinant Selenoprotein Glutathione Peroxidase 1 (GPX1) (AID 1845191); note: nearly all actives have a fitted effect of over 65% in size
# Conditions: recombinant GPX1, GR-coupled NADPH fluorescence, 15 min; series mostly up to 48.8 µM; activity, negative = inhibition: at the top concentration
# Excerpt: Assay Provider: Elias S.J. Arner MD PhD.
# Department of Medical Biochemistry and Biophysics
# Karolinska Institutet, Solna, Stockholm, Sweden
# Selenoprotein glutathione peroxidases (GPX), like the ubiquitously expressed GPX1 and the ferroptosis modulator GPX4, enact their antioxidant activities by reducing hydroperoxides using glutathione. […] GPX1 and GPX4 inhibitors have thus shown promise as anti-cancer agents. Existing inhibitors are often promiscuous, or modulate GPX activity only indirectly, so novel direct inhibitors identified through screening against GPX1 and GPX4 could be valuable. Here, we developed optimized glutathione reductase (GR)-coupled GPX assays for the biochemical high-throughput screen (HTS) of almost 12,000 compounds with known mechanisms of action. Initial hits were triaged using a GR counter-screen, assessed for isoform specificity using a separate GPX2 assay, and were assessed for general selenocysteine-targeting activity using a thioredoxin reductase (TXNRD1) assay. With this suite of assays, we identified novel GPX1/GPX2- and GPX4-specific inhibitors and can here present a validated pipeline for future discovery research for selenoprotein-targeting agents.
# SEQUENCE No. (e.g., 1, 2, 3, etc.); […] (e.g., Cells, Incubation, Reagent, etc.); VALUE; DESCRIPTION.
# 1; Reagent 1; 3 uL; GPx1 enzyme or no enzyme control in 1536-well, black, solid Greiner assay plate.
# 2; Compound; 25 nL; Kalypsis pin tool (Wako USA) equipped with a 1536-well pin head.
# 3; Incubation; 30 min; room temperature.
# 4; Reagent 2; 1 uL; 10 nM GPX1, 1 mM GSH, 0.5 mM CHP, 0.5 mM NADPH, 100 nM GR, 0.01% BSA substrate
# 5; Detection; Fluorescence; ViewLux microplate reader, excitation 340 nm and emission 450 nm.
# 6; Incubation; 15 min; room temperature.
# 7; Detection; Fluorescence; ViewLux microplate reader, excitation 340 nm and emission 450 nm.
# NOTES (numbers refer to Sequence numbers above)
# 1. 3 uL of 16.66 nM GPX1 and 0.016% BSA in assay buffer (50 mM Tris-HCl, 2 mM EDTA (pH 7.5), 150 mM NaCl) was added to columns 3-48 of 1536-well assay plates using a BioRAPTR Flying Reagent Dispenser (Let's Go Robotics (LGR), Carlsbad, CA). A no-enzyme control (0.01% BSA in TES assay buffer) was added to columns 1-2.
# 2. 25 nL of test compounds and DMSO controls were added to each well with a pin tool (Kalypsys).
# 3. The assay plates were incubated for 30 minutes at room temperature.
# 4. 1 uL of master mix (500 nM glutathione reductase (GR), 5 mM reduced glutathione (GSH), 2.5 mM NADPH in assay buffer) was added. 1 uL of cumene hydroperoxide (CHP) ([2.5 mM] in 50% EtOH) was then added within 5 minutes to initiate the reaction. Final concentrations were: 10 nM GPX1, 1 mM GSH, 0.5 mM CHP, 0.5 mM NADPH, 100 nM GR, 0.01% BSA.
# 5. Initial fluorescence readout (t=0) at 340/450 nm was measured using a ViewLux multimodal detector (PerkinElmer, Waltham, MA).
# 7. Endpoint fluorescence readout (t=15) at 340/450 nm was measured 15 min after room temperature incubation.
# Potency is the fitted concentration of half-maximal effect.
SMILES,Potency,"activity, negative = inhibition",outcome
C/C=C(/C)C(=O)O[C@H]1C(C)=CC23C(=O)C(C=C(CO)[C@@H](O)[C@]12O)[C@H]1[C@@H](C[C@H]3C)C1(C)C (stereo not given in full),inactive,,
C[C@@H](O)[C@@H]1NC(=O)[C@H](CCCCN)NC(=O)[C@@H](Cc2c[nH]c3ccccc23)NC(=O)[C@H](Cc2ccccc2)NC(=O)[C@@H](NC(=O)[C@H](N)Cc2ccccc2)CSSC[C@@H](C(=O)N[C@H](CO)[C@@H](C)O)NC1=O,,-1.56% [at 27.7 µM],
COc1cc2c3c(n(CCCNCCO)c(=O)c2cc1OC)-c1cc2c(cc1C3=O)OCO2,,,inactive
C/C(=N\NC(=S)N1CCC1)c1ccccn1,,,inactive
Cc1ccc(NS(=O)(=O)c2cc3c(cc2Cl)CCC(=O)N3)cc1Cl,,,inactive
CC1(C)S[C@H]2[C@H](NC(=O)[C@@H](N)c3ccc(O)cc3)C(=O)N2[C@H]1C(=O)O,,-4.77%,
COc1cc(C(=O)NC(N)=Nc2ccc(C)c(NC(=O)c3ccc(-c4ccccc4)cc3)c2)cc(OC)c1OC,,3.57%,
CC1Cc2ccccc2N1C(=O)Cc1nc(N2CCOCC2)cc(=O)[nH]1 (stereo not given),,,inactive
CC1(C)CCC2(CC1)N[C@@H](C(=O)N[C@@H]1CC[C@@H](C(N)=O)OC1)[C@H](c1ccnc(Cl)c1F)[C@]21C(=O)Nc2cc(Cl)ccc21,,,inactive [at 27.7 µM]
C=CCNC1=C2CC(C)CC(OC)C(O)C(C)/C=C(\C)C(OC(N)=O)C(OC)/C=C/C=C(\C)C(=O)NC(=CC1=O)C2=O (stereo not given),,0.58%,
Cc1cc(O)cc2c1[C@]1(C)CC[C@H]3C(C)(C)CCC[C@]3(C)[C@H]1C2,,-4.81% [at 4.49 µM],
Cc1cc(-n2c(=O)ccc3cnc4[nH]ccc4c32)ccc1F,,,inactive
O=C(/C=C\n1cnc(-c2cc(C(F)(F)F)cc(C(F)(F)F)c2)n1)NNc1ccccn1,,,inactive
OC1CCC([C@H](O)C[C@H]2c3c(F)cccc3-c3cncn32)CC1 (stereo not given in full),,,inactive
C=C1C(=O)O[C@H]2C[C@H](C)C(/C=C/C(C)=O)=CC[C@H]12,,,inactive
COc1cccc(-c2c(C)n(Cc3c(F)cccc3C(F)(F)F)c(=O)n(C[C@H](NCCCC(=O)O)c3ccccc3)c2=O)c1F,inactive,,
COC1=C2C[C@H](C)C[C@H](OC)[C@H](O)[C@@H](C)/C=C(/C)[C@H](OC(N)=O)[C@@H](OC)/C=C\C=C(\C)C(=O)NC(=CC1=O)C2=O,,,inactive
O=c1oc2c(C3OCCCO3)c(O)ccc2c2c1CNCC2,,-8.74%,
CC1=NN(c2ccc(C(=O)O)cc2)C(=O)/C1=C/c1ccc(-c2cc(C)c(C)cc2[N+](=O)[O-])o1,,,inactive
CC[C@@]1(O)C(=O)OCc2c1cc1n(c2=O)Cc2c-1nc1ccccc1c2CCNC(C)C,,-16.5% [at 4.49 µM],

SMILES,Potency,"activity, negative = inhibition",outcome
Cn1cc(/C=C2\C(=O)Nc3cccnc32)c2ccccc21,,-21.3%,
CC(=O)Nc1cc(Oc2ccc3c(nc(Nc4ccc(F)cc4F)n3C)c2C)ccn1,,,inactive
Cc1c(CN2CCN(C(=O)[C@H](C)O)CC2)sc2c(N3CCOCC3)nc(-c3cnc(N)nc3)nc12,,-7.34%,
C=C1CCC[C@]2(C)C=C3OC(=O)C(C)=C3C[C@@H]12,,,inactive
Cc1c(F)cccc1NC(=O)Nc1ccc(Cl)c(S(=O)(=O)[C@H]2CCCNC2)c1O,,,inactive
COc1cc(C)[nH]c(=O)c1CN1CCc2c(Cl)cc([C@H](OC)C3COC3)c(Cl)c2C1=O,,,inactive
Cc1ccc(-n2c(C)cc(-c3nnc4n3CCCCC4)c2C)cc1,,-6.38%,
O=C(C[C@@H]1C/C=C\CCC(=O)O[C@H](c2ccccc2)CNC1=O)NCc1ccc(Cl)cc1,,,inactive
NC(=O)c1cccc2c(NC(CN3CCC3)c3ccc(Cl)c(C(F)(F)F)c3)ncnc12 (stereo not given),,-12.1%,
C[C@H](NC(=O)/C(C#N)=C/c1cccc(Br)n1)c1ccccc1,,,inactive
CC[C@@]1(O)C(=O)OCc2c1cc1n(c2=O)Cc2c-1nc1cc(F)c(C)c3c1c2[C@@H](N)CC3,14.5 µM (active),,
NS(=O)(=O)c1ccc(S(=O)(=O)Nc2cccc3c(Cl)c[nH]c23)cc1,,,inactive
CN(Cc1ccccc1)C(=O)c1ccc(S(=O)(=O)Nc2ccccc2)cc1,,,inactive
O=C(/C=C/c1cccnc1)NCCCCC1CCN(C(=O)c2ccccc2)CC1,,,inactive
CN1C(=O)[C@@H](NC(=O)c2n[nH]c(Cc3ccccc3)n2)COc2ccccc21,,,inactive
C[C@H]1CNCCCN1S(=O)(=O)c1cccc2cncc(F)c12,inactive,,
CCS(=O)(=O)Nc1ccc(Oc2ccc(F)cc2F)c(-c2cn(C)c(=O)c3[nH]ccc23)c1,,-17.5%,
COC1CCC(N2C(=O)CNc3ncc(-c4ccc(C(C)(C)O)nc4)nc32)CC1 (stereo not given),4.59 µM (active),,
CC(C)(O)CS(=O)(=O)Nc1ccc2c(c1)CCN(C(=O)COc1cccnc1)C2,,,inactive
Cc1ccc(-c2ccc(C)cn2)nc1,,,inactive
